From PubChem BioAssay (NCI)
About 83,000 compounds went through this panel and 20% of them were active in at least one assay; those are over-represented in the sample as a whole.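 Values shown are percent growth following 48 h exposure of cells in 96-well plates to a single concentration of compound; below 10 was considered active.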 Values without a mark were called inactive. Active and inactive are the calls of the source.

The compounds below were run on IGROV1 ovarian (assay: NCI-60 one-dose screen, 48 h (100 = growth as untreated, 0 = no growth, -100 = all killed)). Conditions: 10 µM unless noted.
Experimental: Growth inhibition of the IGROV1 human tumor cell line is measured as a screen for anti-cancer activity. Cells are grown in 96 well plates and exposed to the test compound for 48 hours. Compounds are tested at a single concentration, which is 10^-5 M for most compounds. The reported endpoint is percent growth (GI% or GIPRCNT), where numbers from 0 - 100% represent growth inhibition, and numbers from -100% - 0 represent cell death. For example, a value of 40 represents 60% growth inhibition. A value of 0 means no net growth occurred over the course of the experiment. A value of -40 indicates 40% of cells at the beginning of the experiment died by the end of the experiment. A value of -100 means all cells are dead at the end of the experiment.
NCI-60 Human Tumor Cell Lines Screen was performed using the standard one-dose NCI protocol, which is described in more detail at https://dtp.cancer.gov/discovery_development/nci-60/default.htm.
Compounds with GIPRCNT values below 10 were considered active. Activity score was based on GIPRCNT using the following formula: […]
Score is 0 for GIPRCNT values of 100 or above, 50 for GIPRCNT values of 0, and 100 for GIPRCNT values of -100.

SMILES | growth
O=S(=O)(NCCCNc1cc(-c2cn(-c3ccccc3)nc2-c2cccc(O)c2)ccn1)c1ccccc1 | 59.2%
CC(=O)OCC1OC(OC2=C(CC=C(Cl)Cl)C(=O)c3ccccc3C2=O)C(OC(C)=O)C(OC(C)=O)C1OC(C)=O (stereo not given) | 83.4%
O=C(/C=C/c1cc2ccccc2[nH]c1=O)/C=C/c1cc2ccccc2[nH]c1=O | -23.6% (active)
CS(=O)(CCCCN=C=S)=NC(=O)c1c(F)c(F)c(F)c(F)c1F (stereo not given) | 106%
CC1CN(Cc2ccco2)C(=S)N(c2ccccc2)C1=O (stereo not given) | 106%
O=C(Nc1ccc(Nc2cc(Nc3ccccc3)ncn2)cc1)Nc1cc(C(F)(F)F)ccc1F | 90.3%
CCCCN(CCCC)CCC(C)(O)c1cc2ccccc2c2ccccc12 (stereo not given) | 6.06% (active)
CCCCCn1cnc2c(=S)nc[nH]c21 | 116%
COC(/C=C/c1ccc([N+](=O)[O-])cc1)OC | 89%
CNC(=S)N/N=C/CSC/C=N/NC(=S)NC | 9.24% (active)
COc1cc(C2CC(=O)Nc3c2cnn3Cc2ccco2)cc2c1OCCO2 (stereo not given) | 56.3%
CN1CCN(Cc2ccc(NC(=O)c3[nH]ncc3Nc3ncnc4sccc34)cc2)CC1 | 23.6%
CN1CCN(Cc2ccc(NC(=O)c3cncc(C#Cc4cncc5nccnc45)c3)cc2C(F)(F)F)CC1 | 22.2%
CC(=O)OC1Oc2cc(C)c(C)cc2-c2oc(=O)c(-c3cc4ccc(N(C)C)cc4oc3=O)cc21 (stereo not given) | 93.2%
COc1ccc(-c2csc(NC(=O)CN3CCN(c4cc5c(cc4F)c(=O)c(C(=O)O)cn5C4CC4)CC3)n2)cc1 | 38.5%
COc1cnc2c(c1)C(=O)c1c-2n(CCCN2CCN(C)CC2)c(=O)c2cc([N+](=O)[O-])ccc12 | -55.2% (active)
CCCCCCCCCCCCN1CCCC(C)C1 (stereo not given) | 82.4%
Cc1sc2nc3[nH]/c(=C\c4ccc(Cl)cc4)c(=O)n3c(=O)c2c1C | 107%
Cn1c2c(Cl)c(Cl)ccc2c2ccn3c(=O)c4ccccc4nc3c21 | 54.4%
O=[N+]([O-])c1cccc(-c2nc3sccn3c2-c2ccnc(NCCCNS(=O)(=O)c3ccc(Br)cc3)n2)c1 | 41.6%

SMILES | growth
O=C(Nc1ccc(Oc2ccc(F)cc2)c(Cl)c1)c1cccnc1 | 95.4%
Nc1ccc(Nc2nccc(-c3ccc4ccccc4c3)n2)cc1 | 38.2%
CCOC(=O)/C=C/c1ccc(C(=O)OCC)[nH]1 | 42.4%
CNCc1cccc2c1OCCOCCOCCN(C)S(=O)(=O)c1ccc(cc1)-c1cnc(N)c(n1)C(=O)N2 | 42.5%
COc1ccc(/C=C2\CN(C(=O)CCN3CCC(=NO)CC3)C/C(=C\c3ccc(OC)cc3)C2=O)cc1 | -14.1% (active)
O=C1Nc2ccccc2/C1=C/C(=N/c1nnc(-c2ccccc2)s1)c1ccccc1 | 19.7%
CCOC(=O)c1c2c(n3ccc(NC(=O)CCN4CCCCC4)cc13)C(=O)c1ncccc1C2=O | 35.1%
O=c1c(/C=C/c2ccco2)nnc(SCCN2CCOCC2)n1/N=C/c1ccc([N+](=O)[O-])cc1 | 82.8%
O=c1ccc2cc3ccccc3cc2[nH]1 | 98.2%
COc1ccc(C2CC(=O)Nc3c2c(C)nn3-c2nc3ccccc3[nH]2)cc1 (stereo not given) | 12.6%
Cc1cc2c(cc1C)NC1=C(N2)OC(c2c3ccccc3cc3ccccc23)C1=O (stereo not given) | 17.4%
CCCC(=O)Oc1ccc(/C(=C(/CC)Cc2ccccc2)c2ccc(OCCN3CCCC3)cc2)cc1 | 74%
CCCCCCCCCCCCCCCCCCNC(=O)[C@H]1CSC(c2ccc(F)c(OC)c2)N1 (stereo not given in full) | -6.12% (active)
Cn1c2ccccc2c2c3c(c4c5ccccc5n(CCCCCC#N)c4c21)C(=O)N(O)C3=O | 27.6%
Oc1ccc(Nc2nccc(-c3ccc4ccccc4c3)n2)cc1 | 36.3%
COc1ccc(N(Cc2cc(OC)c(OC)c(OC)c2)C2OC(=O)c3ccccc32)cc1 (stereo not given) | 36.3%
O=[N+]([O-])c1cccc(-c2nc3sccn3c2-c2ccnc(NCCNS(=O)(=O)c3ccc(C(F)(F)F)cc3)n2)c1 | 27.1%
O=C(CCN1CCOCC1)Nc1ccc(Cn2nnc3c2C(=O)c2nnn(Cc4ccc(NC(=O)CCN5CCOCC5)cc4)c2C3=O)cc1 | -19.8% (active)
CCN(CC)C12CCCCC1(C)C(C#N)(C#N)C(C#N)=C(N)O2 (stereo not given) | 111%
Fc1ccc(Cc2ccc(F)cc2)cc1 | 102%
